In the supplement of paper PMC10849652:
Targets with a hit are over-represented here; the source holds about 7,900 in all. About 0.6% of all pairs of compound and target were hits.

Tests used:
Test in all cases: log2 fold change, soluble protein after heating vs DMSO (PISA); higher = thermal stabilisation; K562 cells, 10 uM, 30 min; active = over 0.2 and 3.5 SD of the protein, either way, in both replicates (recomputed)
[1] = compound: COC1=CC=C(C=C1)CN2C=CC3=C2C=C(C=C3)C(=O)NO
Method in brief: (§1)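 K562 cells at 2×10^6 cells/mL were treated for 30 min with 10 μM compound, and aliquots were heated for 3 min over 48°C-58°C before pooling. Extraction used PBS with 0.5% NP-40 at 4°C, and soluble protein was the supernatant after 21,000xg for 90 min, measured by TMTpro 16plex LC-MS/MS with channel sums equalised. Thermal stability values, relative to control samples and from duplicates, are log2 fold changes.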

[2] = compound: CON(C)C(=O)N1N=C(c2cc(F)ccc2F)S[C@@]1(CCCN)c1ccccc1 [filanesib]
Method in brief: as §1

[3] = compound: CO[C@H]1C[C@@H]2CC[C@@H](C)[C@@](O)(O2)C(=O)C(=O)N2CCCC[C@H]2C(=O)O[C@H]([C@H](C)C[C@@H]2CC[C@H](n3cnnn3)[C@H](OC)C2)CC(=O)[C@H](C)/C=C(\C)[C@@H](O)[C@@H](OC)C(=O)[C@H](C)C[C@H](C)/C=C/C=C/C=C/1C [zotarolimus]
Method in brief: as §1

[4] = compound: COc1cc(C(=O)O)ccc1NC(=O)[C@@H]1N[C@@H](CC(C)(C)C)[C@](C#N)(c2ccc(Cl)cc2F)[C@H]1c1cccc(Cl)c1F [idasanutlin]
Method in brief: as §1

[5] = compound: COc1cc(Nc2ncc3c(n2)-c2ccc(Cl)cc2C(c2c(F)cccc2OC)=NC3)ccc1C(=O)O [alisertib]
Method in brief: as §1

[6] = compound: COc1cc2nc(-c3cc(F)ccc3O)nc(N[C@@H]3CNC[C@H]3C(C)(C)O)c2cc1OC
Method in brief: as §1

[7] = compound: COc1cc2ncnc(Nc3ccc(F)c(Cl)c3)c2cc1OCCCN1CCOCC1 [gefitinib]
Method in brief: as §1

[8] = compound: COc1cccc2cc(-c3nc([C@H]4CC[C@H](C(=O)O)CC4)n4ncnc(N)c34)[nH]c12
Method in brief: as §1

[9] = compound: CS(=O)(=O)CCNCc1ccc(-c2ccc3ncnc(Nc4ccc(OCc5cccc(F)c5)c(Cl)c4)c3c2)o1 [lapatinib]
Method in brief: as §1

[10] = compound: CS(=O)(=O)N1CCN(Cc2cc3nc(-c4cccc5[nH]ncc45)nc(N4CCOCC4)c3s2)CC1 [pictilisib]
Method in brief: as §1

Measured: log2 fold change

FAF2 (UniProt Q96CS3)
inactive: [1] -0.019 | [2] -0.022 | [3] 0.035 | [4] 0.007 | [5] 0.004 | [6] -0.011 | [7] 0.056 | [8] 0.009 | [9] 0.029 | [10] 0.017

EDC3 (UniProt Q96F86)
inactive: [1] 0.02 | [2] 0.112 | [3] -0.156 | [4] 0.065 | [5] 0.02 | [6] 0.046 | [7] -0.013 | [8] -0.337 | [9] -0.019 | [10] -0.187

EEF1D isoform 2 (UniProt P29692)
inactive: [1] -0.038 | [2] 0.034 | [3] 0.036 | [4] -0.042 | [5] -0.016 | [6] 0.028 | [7] 0.028 | [8] -0.011 | [9] 0.022 | [10] -0.01

DHPS (UniProt P49366)
Sequence of UniProt P49366 (P49366 whole entry, looked up): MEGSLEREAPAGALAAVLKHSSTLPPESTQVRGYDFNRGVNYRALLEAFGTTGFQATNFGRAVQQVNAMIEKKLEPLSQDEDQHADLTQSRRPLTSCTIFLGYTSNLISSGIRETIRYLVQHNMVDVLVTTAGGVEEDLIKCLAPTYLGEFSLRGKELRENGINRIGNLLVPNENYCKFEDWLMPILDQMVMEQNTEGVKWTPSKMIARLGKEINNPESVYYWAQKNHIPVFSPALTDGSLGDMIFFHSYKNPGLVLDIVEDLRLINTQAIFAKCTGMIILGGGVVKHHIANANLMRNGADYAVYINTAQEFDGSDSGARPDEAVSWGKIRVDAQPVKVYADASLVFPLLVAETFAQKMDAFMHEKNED
inactive: [2] -0.024 | [3] -0.001 | [4] 0.03 | [5] -0.033 | [6] -0.047 | [7] -0.018 | [8] 0.063 | [9] 0.05 | [10] 0.024
active: [1] 0.268

FAM177A1 isoform 2 (UniProt Q8N128)
Sequence of UniProt Q8N128 (Q8N128 whole entry, looked up): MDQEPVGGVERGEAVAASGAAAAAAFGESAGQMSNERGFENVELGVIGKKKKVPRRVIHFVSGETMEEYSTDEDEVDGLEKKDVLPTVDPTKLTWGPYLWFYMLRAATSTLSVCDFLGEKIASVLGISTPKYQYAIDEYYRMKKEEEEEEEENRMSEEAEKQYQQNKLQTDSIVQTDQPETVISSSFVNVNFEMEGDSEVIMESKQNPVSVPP
active: [6] -0.291
inactive: [1] -0.072 | [2] -0.145 | [3] -0.041 | [4] -0.02 | [5] 0.013 | [7] 0.031 | [8] -0.029 | [9] -0.018 | [10] 0

DHRS7B (UniProt Q6IAN0)
Sequence of UniProt Q6IAN0 (Q6IAN0 whole entry, looked up): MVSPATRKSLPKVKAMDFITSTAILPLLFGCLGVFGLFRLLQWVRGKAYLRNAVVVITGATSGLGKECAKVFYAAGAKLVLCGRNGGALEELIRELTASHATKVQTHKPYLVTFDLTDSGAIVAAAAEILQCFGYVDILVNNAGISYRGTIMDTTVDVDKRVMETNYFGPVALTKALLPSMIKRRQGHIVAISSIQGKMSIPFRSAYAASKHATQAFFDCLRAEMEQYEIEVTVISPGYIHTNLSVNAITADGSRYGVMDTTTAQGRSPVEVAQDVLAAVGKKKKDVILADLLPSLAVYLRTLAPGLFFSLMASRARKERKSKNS
active: [6] 0.335
inactive: [1] 0.012 | [2] 0.03 | [3] -0.058 | [4] -0.03 | [5] 0.012 | [7] 0.056 | [8] -0.025 | [9] 0.109 | [10] -0.143

DNAJB12 (UniProt Q9NXW2)
Sequence of UniProt Q9NXW2 (Q9NXW2 whole entry, looked up): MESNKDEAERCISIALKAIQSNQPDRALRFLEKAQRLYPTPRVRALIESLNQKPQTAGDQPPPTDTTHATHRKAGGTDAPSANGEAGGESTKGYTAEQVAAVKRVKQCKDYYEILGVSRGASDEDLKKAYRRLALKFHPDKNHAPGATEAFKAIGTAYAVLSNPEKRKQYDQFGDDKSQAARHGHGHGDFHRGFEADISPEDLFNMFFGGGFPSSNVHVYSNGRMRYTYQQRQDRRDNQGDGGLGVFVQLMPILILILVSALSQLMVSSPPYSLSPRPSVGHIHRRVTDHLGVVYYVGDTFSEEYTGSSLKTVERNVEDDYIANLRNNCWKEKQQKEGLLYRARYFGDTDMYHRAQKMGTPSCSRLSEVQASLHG
inactive: [1] 0.023 | [2] -0.024 | [3] -0.06 | [4] -0.006 | [5] -0.081 | [6] 0.023 | [7] 0.029 | [8] 0.006 | [9] -0.033 | [10] -0.051

DTNBP1 (UniProt Q96EV8)
Sequence of UniProt Q96EV8 (Q96EV8 whole entry, looked up): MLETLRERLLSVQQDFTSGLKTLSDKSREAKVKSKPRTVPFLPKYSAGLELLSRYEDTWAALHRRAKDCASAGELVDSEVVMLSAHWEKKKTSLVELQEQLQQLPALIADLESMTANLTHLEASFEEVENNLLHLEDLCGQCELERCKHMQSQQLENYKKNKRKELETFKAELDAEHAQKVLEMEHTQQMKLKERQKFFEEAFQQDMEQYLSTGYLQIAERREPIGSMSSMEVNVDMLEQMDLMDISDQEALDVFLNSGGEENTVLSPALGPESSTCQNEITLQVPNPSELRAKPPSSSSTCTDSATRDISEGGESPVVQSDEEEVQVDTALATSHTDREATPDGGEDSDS
inactive: [1] -0.033 | [2] -0.115 | [3] -0.009 | [4] -0.068 | [5] -0.003 | [6] 0.004 | [7] 0.018 | [8] 0.044 | [9] -0.041 | [10] 0.073

DCAF10 (UniProt Q5QP82)
Sequence of UniProt Q5QP82 (Q5QP82 whole entry, looked up): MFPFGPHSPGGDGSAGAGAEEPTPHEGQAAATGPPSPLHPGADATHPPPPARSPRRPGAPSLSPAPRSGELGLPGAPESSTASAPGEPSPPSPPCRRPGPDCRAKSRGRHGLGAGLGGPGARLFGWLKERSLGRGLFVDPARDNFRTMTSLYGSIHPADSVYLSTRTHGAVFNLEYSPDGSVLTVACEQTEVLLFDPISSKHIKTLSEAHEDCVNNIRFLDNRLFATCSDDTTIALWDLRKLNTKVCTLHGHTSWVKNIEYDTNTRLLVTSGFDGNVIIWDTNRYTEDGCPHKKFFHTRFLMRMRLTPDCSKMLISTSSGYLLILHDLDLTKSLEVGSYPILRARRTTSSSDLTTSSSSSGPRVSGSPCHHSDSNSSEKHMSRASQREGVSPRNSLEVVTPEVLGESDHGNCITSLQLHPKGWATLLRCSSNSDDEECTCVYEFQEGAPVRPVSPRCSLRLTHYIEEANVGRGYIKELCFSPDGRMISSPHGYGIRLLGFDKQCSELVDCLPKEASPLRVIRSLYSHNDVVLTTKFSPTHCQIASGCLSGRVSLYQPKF
inactive: [1] -0.047 | [2] 0.016 | [3] -0.01 | [4] 0.002 | [5] 0.09 | [6] 0.076 | [7] -0.051 | [8] -0.067 | [9] -0.081 | [10] 0.032

EED, A0A5F9ZI63
inactive: [1] 0.008 | [2] 0.115 | [3] -0.01 | [4] 0.08 | [5] -0.097 | [6] 0.032 | [7] 0.006 | [8] 0.018 | [9] 0.091 | [10] -0.163

DHX36 (UniProt Q9H2U1)
Sequence of UniProt Q9H2U1 (Q9H2U1 whole entry, looked up): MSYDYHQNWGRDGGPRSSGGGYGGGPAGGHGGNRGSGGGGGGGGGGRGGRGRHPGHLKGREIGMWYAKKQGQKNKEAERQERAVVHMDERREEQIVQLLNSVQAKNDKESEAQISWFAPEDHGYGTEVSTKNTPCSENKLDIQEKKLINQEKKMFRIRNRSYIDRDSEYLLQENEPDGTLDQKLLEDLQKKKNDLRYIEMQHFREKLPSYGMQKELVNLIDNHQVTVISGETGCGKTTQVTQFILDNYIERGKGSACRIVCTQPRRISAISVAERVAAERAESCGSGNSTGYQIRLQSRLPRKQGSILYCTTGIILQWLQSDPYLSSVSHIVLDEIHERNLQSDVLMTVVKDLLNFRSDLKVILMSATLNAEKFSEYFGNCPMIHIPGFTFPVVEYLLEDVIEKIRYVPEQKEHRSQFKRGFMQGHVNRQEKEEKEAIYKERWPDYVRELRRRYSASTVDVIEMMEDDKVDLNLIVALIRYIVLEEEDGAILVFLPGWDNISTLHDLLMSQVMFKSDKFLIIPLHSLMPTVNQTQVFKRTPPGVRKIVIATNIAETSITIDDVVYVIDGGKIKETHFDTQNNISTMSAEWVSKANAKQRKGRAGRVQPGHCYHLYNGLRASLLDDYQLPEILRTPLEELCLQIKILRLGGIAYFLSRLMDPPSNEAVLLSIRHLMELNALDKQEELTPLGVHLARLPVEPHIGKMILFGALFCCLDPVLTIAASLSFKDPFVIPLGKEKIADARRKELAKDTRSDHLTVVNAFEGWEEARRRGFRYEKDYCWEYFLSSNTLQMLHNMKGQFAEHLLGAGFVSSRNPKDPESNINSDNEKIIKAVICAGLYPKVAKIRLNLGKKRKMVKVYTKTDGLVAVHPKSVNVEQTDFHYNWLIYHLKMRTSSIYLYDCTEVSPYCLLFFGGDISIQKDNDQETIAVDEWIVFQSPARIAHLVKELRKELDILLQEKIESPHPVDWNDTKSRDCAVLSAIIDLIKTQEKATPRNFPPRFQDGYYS
inactive: [1] 0.04 | [2] 0.119 | [3] 0.024 | [4] 0.017 | [5] 0.025 | [6] 0.017 | [7] -0.127 | [8] 0.059 | [9] 0.025 | [10] -0.038

ERCC6 (UniProt Q03468)
inactive: [1] -0.067 | [2] -0.268 | [3] 0.102 | [4] -0.14 | [5] 0.102 | [6] -0.002 | [7] 0.026 | [8] -0.042 | [9] 0.077 | [10] -0.04

DPYSL2 (UniProt Q16555)
active: [10] 0.262
inactive: [1] -0.082 | [2] 0.006 | [3] -0.06 | [4] 0.029 | [5] 0.093 | [6] 0.055 | [7] -0.041 | [8] 0.038 | [9] 0.029

DAXX (UniProt Q9UER7)
Sequence of UniProt Q9UER7 (Q9UER7 whole entry, looked up): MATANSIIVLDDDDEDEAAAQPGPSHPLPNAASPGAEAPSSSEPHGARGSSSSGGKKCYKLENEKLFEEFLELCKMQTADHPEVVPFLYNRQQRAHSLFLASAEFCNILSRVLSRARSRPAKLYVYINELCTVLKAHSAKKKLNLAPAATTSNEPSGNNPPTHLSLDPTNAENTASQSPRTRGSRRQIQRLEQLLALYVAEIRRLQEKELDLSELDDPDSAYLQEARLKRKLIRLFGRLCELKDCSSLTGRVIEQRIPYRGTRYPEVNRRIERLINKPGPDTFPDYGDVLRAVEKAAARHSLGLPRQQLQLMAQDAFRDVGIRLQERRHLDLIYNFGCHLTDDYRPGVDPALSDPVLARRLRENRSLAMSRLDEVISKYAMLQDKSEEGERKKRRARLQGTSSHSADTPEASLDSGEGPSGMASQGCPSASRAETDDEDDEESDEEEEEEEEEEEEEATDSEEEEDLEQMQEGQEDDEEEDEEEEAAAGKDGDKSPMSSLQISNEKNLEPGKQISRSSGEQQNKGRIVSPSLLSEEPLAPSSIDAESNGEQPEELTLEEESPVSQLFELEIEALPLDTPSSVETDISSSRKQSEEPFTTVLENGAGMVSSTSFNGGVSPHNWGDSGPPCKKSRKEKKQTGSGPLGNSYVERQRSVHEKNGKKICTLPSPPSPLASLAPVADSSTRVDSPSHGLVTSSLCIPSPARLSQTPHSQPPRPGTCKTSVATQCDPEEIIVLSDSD
inactive: [1] 0.248 | [2] 0.008 | [3] 0.055 | [4] -0.067 | [6] 0.283 | [7] -0.125 | [9] -0.05 | [10] 0.247

FAM193B (UniProt Q96PV7)
Sequence of UniProt Q96PV7 (Q96PV7 whole entry, looked up): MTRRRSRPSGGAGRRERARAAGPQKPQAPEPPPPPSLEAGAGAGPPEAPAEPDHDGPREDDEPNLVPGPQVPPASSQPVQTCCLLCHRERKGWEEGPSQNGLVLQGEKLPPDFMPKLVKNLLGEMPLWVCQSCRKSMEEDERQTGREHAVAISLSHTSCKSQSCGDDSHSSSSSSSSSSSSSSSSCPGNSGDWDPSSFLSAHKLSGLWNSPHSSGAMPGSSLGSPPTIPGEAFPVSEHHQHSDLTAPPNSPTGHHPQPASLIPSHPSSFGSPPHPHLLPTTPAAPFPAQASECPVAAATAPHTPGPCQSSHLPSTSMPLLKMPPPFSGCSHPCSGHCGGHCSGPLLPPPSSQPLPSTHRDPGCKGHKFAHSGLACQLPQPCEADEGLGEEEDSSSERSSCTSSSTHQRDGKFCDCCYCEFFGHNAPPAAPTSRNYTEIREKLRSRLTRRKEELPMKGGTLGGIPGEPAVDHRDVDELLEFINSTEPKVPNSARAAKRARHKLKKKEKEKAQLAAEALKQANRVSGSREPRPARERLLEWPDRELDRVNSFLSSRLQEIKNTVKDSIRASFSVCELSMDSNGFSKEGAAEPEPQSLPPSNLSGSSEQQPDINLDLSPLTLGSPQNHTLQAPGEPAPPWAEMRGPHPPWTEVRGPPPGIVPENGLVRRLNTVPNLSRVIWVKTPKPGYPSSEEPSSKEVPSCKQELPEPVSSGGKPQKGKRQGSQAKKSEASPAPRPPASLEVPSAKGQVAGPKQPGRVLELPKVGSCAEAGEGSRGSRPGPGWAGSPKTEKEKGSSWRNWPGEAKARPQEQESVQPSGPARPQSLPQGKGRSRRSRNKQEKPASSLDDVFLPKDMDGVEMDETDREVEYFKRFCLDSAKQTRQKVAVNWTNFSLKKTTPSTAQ
inactive: [1] -0.179 | [2] 0.379 | [3] -0.077 | [4] 0.311 | [6] 0.112 | [9] -0.066
